Compounds without any hit were thinned out: in the full panel of roughly 83,000, 20% have a hit.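 Testing used 96-well plates and a 48-hour single-concentration exposure. Example: -40 means 40% of the starting cells died.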 Calls of active or inactive are those of the source. Rule for the calls: active = growth percent below 10; inactive = the rest.

The first assay deals with MOLT-4 leukemia. Nature of the assay: NCI-60 one-dose screen, 48 h (100 = growth as untreated, 0 = no growth, -100 = all killed). The following applies: 10 µM unless noted.
Consider `COc1cc2c(-c3nc4cc(Cl)c(F)cc4s3)cc(=O)oc2c(C)c1OC`, for which the growth was -43% (active).

In the case of `COc1cc(C2=NN(C(C)=O)C(c3ccc(OC(C)=O)cc3OC(C)=O)O2)c(OC(C)=O)c2ccccc12` (stereo not given), the growth is -2.56% (active).

For the molecule `Cc1ccc2c(c1)O/C(=C\c1ccc([N+](=O)[O-])o1)C2=O`, the growth is -1.6% (active).

`O=C(/C(=C/c1cccc([N+](=O)[O-])c1)c1ccccc1)c1ccccc1`: the growth is 4.09% (active).

Consider `CC1(C)OC(=O)C(=Cc2ccccc2Br)C(=O)O1`, for which the growth was 99.5% (inactive).

Turning to `c1ccc(-c2nnc(Nc3nnc(-c4ccccc4)s3)s2)cc1`, the growth is 102% (inactive).

In the case of `COc1cc(/C=C/C(=O)Nc2ccc3c(c2)/C(=C\c2cccn2C)C(=O)N3)cc(OC)c1OC`, the growth is 50.8% (inactive).

`O=C(Nc1nc(-c2ccc(Cl)cc2)cs1)c1cc(O)c(O)c(O)c1`: the growth was 4.68% (active).

On to `CCCCCCOc1ccc(/C=N/NC(N)=S)cc1`, for which the growth was 7.23% (active).

As to `COc1ccc(-c2csc(NC(=O)c3cc(OC)c(OC)c(OC)c3)n2)cc1`, the growth was 103% (inactive).

In the case of `O=C(O)c1ccc(NC(=O)c2ccc(Nc3ccnc(C(F)(F)F)c3)cc2)cc1`, the growth is 94.5% (inactive).

For the molecule `COc1cc(/C=C2\CCC/C(=C\c3ccc(OCC4CO4)c(OC)c3)C2=O)ccc1OCC1CO1` (stereo not given), the growth is -12.6% (active).

Turning to `COc1cc(/C=C/C(=O)c2c(-c3ccc(Cl)cc3)nc3sc(C)nn23)cc(OC)c1OC`, the growth is 48.3% (inactive).

With `C=C1c2c(C)nn(-c3ccc(C#CCOC4OC(CO)C(O)C(O)C4O)cc3)c2N(C)C23C[C@H]1C1(C)c4c(C)nn(-c5ccc(C#CCOC6OC(CO)C(O)C(O)C6O)cc5)c4N(C)C(C)(C[C@H]12)C3` (stereo not given in full), the growth is -14.9% (active).

Consider `O=C(/C(=C/c1ccc([N+](=O)[O-])cc1)c1ccccc1)c1ccccc1`, for which the growth is -2.9% (active).

`N#Cc1cccc(/C=C(/C(=O)c2ccccc2)c2ccccc2)c1`: the growth was 4.97% (active).

With `COc1cc(/C=C/C(=O)c2c(-c3ccc(F)cc3)nc3sc(C)nn23)cc(OC)c1OC`, the growth is 13.4% (inactive).

In the case of `CCOc1nc(-c2ccccc2)cc2c(O)c(C(=O)n3nc(C)cc3C)[nH]c(=O)c12`, the growth is 99% (inactive).

`COc1ccc(/C=C(\C#N)c2ccccc2)cc1`: the growth is 96.1% (inactive).

On to `O=C(Nc1nc(-c2ccccc2)cs1)c1cc(O)c(O)c(O)c1`, for which the growth is 17.1% (inactive).

Consider `Cc1cc2c(C#N)n3c(c2cc1C)C(=O)C(c1ccccc1)Oc1ccccc1-3` (stereo not given), for which the growth was 69.2% (inactive).

With `CCOC(=O)/C(=C/c1ccccc1)C(=O)c1ccccc1`, the growth was 33.1% (inactive).

For the molecule `COc1cc2c(C#N)n3c(c2cc1OC)C(=O)C(c1ccccc1)Oc1ccccc1-3` (stereo not given), the growth was 63.4% (inactive).

For `O=C1/C(=C/c2ccc([N+](=O)[O-])o2)Oc2ccc(Br)cc21`, the growth is 1.28% (active).

Take `c1cnc2n[nH]c(Nc3ncnc4c3sc3ncccc34)c2c1`: the growth is 97.9% (inactive).

As to `CCN1C(=O)c2ccc3c4c(ccc(c24)C1=O)C(=O)N(CCCNCc1ccccc1OC)C3=O`, the growth is -51.7% (active).

For `O=C(/C=C/c1ccc(Cl)cc1)c1ccccc1`, the growth was 96.7% (inactive).

In the case of `CCOC(=O)c1c(NC(=O)C2CCCCC2C(=O)O)sc2c1CCCC2` (stereo not given), the growth is 105% (inactive).

For `O=C(NCCCO)c1cc(Cl)ccc1O`, the growth was 33.2% (inactive).

As for `CN(C(=O)c1ccccc1)N(C)C(=O)c1ccccc1`, the growth is 88.6% (inactive).

Regarding `CCC1(c2ccccc2)Oc2ccccc2-n2c(C#N)c3ccccc3c2C1=O` (stereo not given), the growth is 91% (inactive).

For the molecule `Clc1cccc(Cc2cn3cc(-c4ccccc4)nc3s2)c1`, the growth is 64.1% (inactive).

Regarding `CCN(CC)c1ccc(C(O)C2=CC(=O)c3ccccc3C2=O)cc1` (stereo not given), the growth is 7.92% (active).

As to `COc1ccc(-c2noc(N)c2-c2cc(OC)c3c(c2)OCO3)cc1`, the growth is 18.4% (inactive).

Take `N#Cc1c2ccccc2c2n1-c1ccccc1OC(c1ccccc1)C2=O` (stereo not given): the growth was 56.4% (inactive).

For the molecule `O=C(OCCBr)c1ccc(Cl)c([N+](=O)[O-])c1`, the growth is 83.7% (inactive).

In the case of `O=C1NCN(c2ccccc2)C12CCN(CCCC(c1ccc(F)cc1)c1ccc(F)cc1)CC2`, the growth is 34.3% (inactive).

For the molecule `COc1ccc(-c2csc(NC(=O)c3cc(O)c(O)c(O)c3)n2)cc1`, the growth was 28% (inactive).

In the next assay the test system is SR leukemia. The description is as above. To be noted: 10 µM unless noted.
For `COc1cc2c(-c3nc4cc(Cl)c(F)cc4s3)cc(=O)oc2c(C)c1OC`, the growth was -53.9% (active).

Consider `COc1cc(C2=NN(C(C)=O)C(c3ccc(OC(C)=O)cc3OC(C)=O)O2)c(OC(C)=O)c2ccccc12` (stereo not given), for which the growth was 2.88% (active).

As for `Cc1ccc2c(c1)O/C(=C\c1ccc([N+](=O)[O-])o1)C2=O`, the growth is 10.6% (inactive).

Consider `O=C(/C(=C/c1cccc([N+](=O)[O-])c1)c1ccccc1)c1ccccc1`, for which the growth is 4.42% (active).

In the case of `CC1(C)OC(=O)C(=Cc2ccccc2Br)C(=O)O1`, the growth is 79.7% (inactive).

As for `c1ccc(-c2nnc(Nc3nnc(-c4ccccc4)s3)s2)cc1`, the growth is 97.4% (inactive).

Regarding `COc1cc(/C=C/C(=O)Nc2ccc3c(c2)/C(=C\c2cccn2C)C(=O)N3)cc(OC)c1OC`, the growth was 16.2% (inactive).

As to `O=C(Nc1nc(-c2ccc(Cl)cc2)cs1)c1cc(O)c(O)c(O)c1`, the growth is 0.551% (active).

Turning to `CCCCCCOc1ccc(/C=N/NC(N)=S)cc1`, the growth was 69.5% (inactive).

As to `COc1ccc(-c2csc(NC(=O)c3cc(OC)c(OC)c(OC)c3)n2)cc1`, the growth is 95.8% (inactive).

On to `O=C(O)c1ccc(NC(=O)c2ccc(Nc3ccnc(C(F)(F)F)c3)cc2)cc1`, for which the growth is 90% (inactive).

In the case of `COc1cc(/C=C2\CCC/C(=C\c3ccc(OCC4CO4)c(OC)c3)C2=O)ccc1OCC1CO1` (stereo not given), the growth is -3.1% (active).

On to `COc1cc(/C=C/C(=O)c2c(-c3ccc(Cl)cc3)nc3sc(C)nn23)cc(OC)c1OC`, for which the growth is 26.1% (inactive).

Consider `C=C1c2c(C)nn(-c3ccc(C#CCOC4OC(CO)C(O)C(O)C4O)cc3)c2N(C)C23C[C@H]1C1(C)c4c(C)nn(-c5ccc(C#CCOC6OC(CO)C(O)C(O)C6O)cc5)c4N(C)C(C)(C[C@H]12)C3` (stereo not given in full), for which the growth is 6.31% (active).

On to `O=C(/C(=C/c1ccc([N+](=O)[O-])cc1)c1ccccc1)c1ccccc1`, for which the growth is 0.152% (active).

With `N#Cc1cccc(/C=C(/C(=O)c2ccccc2)c2ccccc2)c1`, the growth was 3% (active).

`COc1cc(/C=C/C(=O)c2c(-c3ccc(F)cc3)nc3sc(C)nn23)cc(OC)c1OC`: the growth was 4.81% (active).

`CCOc1nc(-c2ccccc2)cc2c(O)c(C(=O)n3nc(C)cc3C)[nH]c(=O)c12`: the growth is 96.2% (inactive).

In the case of `COc1ccc(/C=C(\C#N)c2ccccc2)cc1`, the growth was 55.7% (inactive).

Regarding `O=C(Nc1nc(-c2ccccc2)cs1)c1cc(O)c(O)c(O)c1`, the growth was 8.07% (active).

On to `Cc1cc2c(C#N)n3c(c2cc1C)C(=O)C(c1ccccc1)Oc1ccccc1-3` (stereo not given), for which the growth was 7.67% (active).

Take `CCOC(=O)/C(=C/c1ccccc1)C(=O)c1ccccc1`: the growth is 6.68% (active).

Consider `COc1cc2c(C#N)n3c(c2cc1OC)C(=O)C(c1ccccc1)Oc1ccccc1-3` (stereo not given), for which the growth is 12.5% (inactive).

`O=C1/C(=C/c2ccc([N+](=O)[O-])o2)Oc2ccc(Br)cc21`: the growth was 8.8% (active).

For the molecule `c1cnc2n[nH]c(Nc3ncnc4c3sc3ncccc34)c2c1`, the growth was 101% (inactive).

As to `CCN1C(=O)c2ccc3c4c(ccc(c24)C1=O)C(=O)N(CCCNCc1ccccc1OC)C3=O`, the growth is -42% (active).

Consider `O=C(/C=C/c1ccc(Cl)cc1)c1ccccc1`, for which the growth is 23.1% (inactive).

`CCOC(=O)c1c(NC(=O)C2CCCCC2C(=O)O)sc2c1CCCC2` (stereo not given): the growth was 111% (inactive).

Consider `O=C(NCCCO)c1cc(Cl)ccc1O`, for which the growth is 26.1% (inactive).

Regarding `CN(C(=O)c1ccccc1)N(C)C(=O)c1ccccc1`, the growth is 92.8% (inactive).

With `CCC1(c2ccccc2)Oc2ccccc2-n2c(C#N)c3ccccc3c2C1=O` (stereo not given), the growth was 89.2% (inactive).

On to `CCN(CC)c1ccc(C(O)C2=CC(=O)c3ccccc3C2=O)cc1` (stereo not given), for which the growth is -5.59% (active).

With `COc1ccc(-c2noc(N)c2-c2cc(OC)c3c(c2)OCO3)cc1`, the growth was -25.8% (active).

With `N#Cc1c2ccccc2c2n1-c1ccccc1OC(c1ccccc1)C2=O` (stereo not given), the growth is -7.43% (active).

Consider `O=C(OCCBr)c1ccc(Cl)c([N+](=O)[O-])c1`, for which the growth was 86.5% (inactive).

Consider `O=C1NCN(c2ccccc2)C12CCN(CCCC(c1ccc(F)cc1)c1ccc(F)cc1)CC2`, for which the growth is 8.54% (active).

As to `COc1ccc(-c2csc(NC(=O)c3cc(O)c(O)c(O)c3)n2)cc1`, the growth is 14.5% (inactive).

The record behind these values is PubChem BioAssay (NCI).
